Assay outcomes from PubChem BioAssay.
ADAM10 inh = ADAM10 inhibition, QFRET primary screen | O14672 | recombinant ADAM10, EDANS/DABCYL FRET peptide cleavage, 3 h | inhibition, % at 7 µM | 370,000 compounds, 0.62% hits;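 active = inhibition above a per-campaign cutoff equal to the mean of compounds falling between control-based bounds plus 3 SD, cut at about 20% in these data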;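 note: 0% = DMSO wells while the 100% control is not disclosed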
GRIN3A LBD mod = modulates the human NR3A ligand-binding domain; Tm shift relative to glycine control, % at 25 µM; 340,000 compounds, 2.5% hits; NR3A LBD differential scanning fluorimetry, Tm shift; 0% = protein alone, 100% = glycine-bound protein;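 active = melting temperature shift of at least 10% of the positive control shift, at one fixed dose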
FAS TE block = blocks the thioesterase domain of human fatty acid synthase | P49327 | recombinant FAS-TE, OMFH fluorogenic substrate, fluorescence endpoint | inhibition, % at 15 µM | 360,000 compounds, 0.67% hits;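 active = compounds whose normalised, plate-corrected inhibition of enzyme fluorescence in the single-dose primary screen is 50% or more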;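 note: 0% = DMSO with enzyme and 100% = substrate without enzyme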
sPLA2-III inh = Blocks human group III sPLA2 activity; 370,000 compounds, 0.56% hits; Q9NZ20; QFRET BODIPY PC-A2 liposome hydrolysis, fluorescence; inhibition, % at 12.2 µM; AID 743126;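 active = inhibition above mean plus 3 SD of compounds lying within the high and low control bounds, cut at about 19% in these data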;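 note: 0% = median of test compound wells and 100% = no enzyme DMSO wells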
ADAM17 inh = inhibits human ADAM17; inhibition, % at 6.95 µM; 370,000 compounds, 0.83% hits; recombinant ADAM17, EDANS/DABCYL FRET peptide cleavage; P78536;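 active = inhibition above the mean of compounds lying between control limits plus 3 SD, set per campaign, cut at about 8.5% in these data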;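 note: 0% = DMSO-only wells as the low control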
ADAM10 counter = counter-screen for ADAM17 exosite inhibitors: inhibitors of human ADAM10. shares compounds with ADAM17 inh. recombinant ADAM10, EDANS/DABCYL FRET peptide cleavage, 3 h. inhibition, % at 6.95 µM. 2,900 compounds, 47% hits;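 active = mean inhibition over the triplicate runs exceeds the activity threshold set in the earlier primary screen, cut at about 20% in these data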;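 note: 0% = DMSO wells and 100% = marimastat wells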
ADAM17 confirm = confirmation of inhibitors of human ADAM17. shares compounds with ADAM17 inh. recombinant ADAM17, EDANS/DABCYL QFRET peptide cleavage. inhibition, % at 6.95 µM. 2,900 compounds, 65% hits;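 active = mean inhibition across replicates above the hit cutoff set in the primary screen, cut at about 8.5% in these data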;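 note: 0% = DMSO wells and 100% = marimastat wells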
hGIII sPLA2 conf = human GIII-sPLA2 inhibition, confirmation | shares compounds with sPLA2-III inh | recombinant hGIII-sPLA2, BODIPY PC-A2 QFRET fluorescence | inhibition, % at 12.2 µM | 2,000 compounds, 34% hits | AID 743280;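 active = mean inhibition across triplicates above the hit cutoff set in the earlier primary screen, cut at about 19% in these data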;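 note: 0% = enzyme with DMSO and 100% = DMSO wells lacking enzyme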
535nm interf = optically interferes with 535nm fluorescence in sPLA2 counter-screen. shares compounds with sPLA2-III inh. BODIPY FL product fluorescence interference, QFRET. inhibition, % at 12.2 µM. 2,000 compounds, 8.5% hits;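 active = average inhibition above the solvent-only control mean plus 3 SD, cut at about 6% in these data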;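 note: 0% = DMSO with substrate plus product and 100% = DMSO with substrate alone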
The depositor's hits bear a star; . = no result shown. Hits are enriched below; roughly 4.3% of the tested compounds scored in any of these assays.

SMILES | ADAM10 inh | GRIN3A LBD mod | FAS TE block | sPLA2-III inh | ADAM17 inh | others
COc1ccccc1N1CCN(Cc2ccc(Cl)cc2Cl)CC1 | 1.4 | 4.2 | 15.3 | 20.8* | 1.5 | hGIII sPLA2 conf=11.4;535nm interf=-9.2
O=C(c1ccccc1F)c1cn(CC(=O)N2CCOCC2)c2ccccc12 | -10.3 | -2.7 | -3.4 | 9.7 | 8.6* | ADAM10 counter=3.2;ADAM17 confirm=3.5
CC1CC2(C)C(CCC3C2CCC2(C)C(OP(=O)(N4CC4)N4CC4)CCC32)CC1=O (stereo unspecified) | -13.1 | 1.3 | 2.4 | 24.7* | -7.6 | hGIII sPLA2 conf=-1.2;535nm interf=-24.8
COC(=O)C1=C(c2ccccc2OCc2ccccc2)C[C@@H]2CC[C@H]1N2C(=O)NCc1ccc(C(F)(F)F)cc1 | 8.9 | -1.4 | 16.5 | -14.1 | 3.0
O=C(c1ccccc1F)c1cn(CC(=O)N2CCCC2)c2ccccc12 | 10.2 | 0.9 | 0.2 | 0.8 | -0.3
CCOP(=O)(OCC)C1(C(=O)O)CCCC1 | 4.8 | 1.2 | -5.1 | 24.3* | -6.2 | hGIII sPLA2 conf=6.4;535nm interf=-3.4
O=C1c2cccc(N3CCNCC3)c2C2CCCCN12 (stereo unspecified) | -14.4 | . | -8.9 | 4.5 | -7.5
COC(=O)C1=C(c2ccc(F)cc2OCc2ccccc2)C[C@@H]2CC[C@H]1N2C(=O)NCc1ccc(C(F)(F)F)cc1 | 17.1 | -4.4 | 20.6 | -11.5 | 10.9* | ADAM10 counter=36.4*;ADAM17 confirm=20.9*
COC(=O)C1=C(c2ccc(OCc3ccccc3)cc2)C[C@@H]2CC[C@H]1N2C(=O)NCc1ccc(OC)c(OC)c1 | 11.6 | 2.4 | 12.5 | -23.5 | 5.0
CCOP(=O)(OCC)C1(O)C(=O)Nc2ccccc21 (stereo unspecified) | -10.4 | -1.9 | -10.0 | -13.7 | -6.9
CC(=O)NCC1=C(c2ccc(S(C)(=O)=O)cc2)C[C@@H]2CC[C@H]1N2CCOc1ccccc1 | -4.8 | . | . | 1.7 | -0.2
COC(=O)C1C(c2ccccc2)CC2CCC1N2C (stereo unspecified) | -0.9 | . | . | -1.0 | -1.8
CC1=C2[C@@H]3OC(=O)[C@H](C)C3CC[C@@]2(C)C=CC1=O (stereo partly specified) | -5.3 | 1.4 | -8.0 | 2.2 | -4.7
CC(C(=O)c1cn(C)c2ccccc12)c1ccccc1 (stereo unspecified) | 15.0 | -44.6 | 9.5 | -7.3 | 10.6* | ADAM10 counter=2.3;ADAM17 confirm=4.2
C[C@]12CCC3C(CC[C@H]4C[C@H](O)CC[C@]34C)C1CC(=O)[C@@H]2O (stereo partly specified) | -10.5 | -0.6 | -6.7 | 1.3 | -1.7
O=C(O)c1cc(S(=O)(=O)N2CC3CC(C2)c2cccc(=O)n2C3)ccc1F (stereo unspecified) | -4.5 | . | . | -9.1 | -2.8
Cc1cc(Br)cn2c(CC(=O)N3CCCCC3)c(-c3ccc(F)cc3)nc12 | -7.5 | . | 3.4 | 3.5 | -3.3
COC(=O)C1=C(c2ccc(-c3ccccc3)c(F)c2)C[C@@H]2CC[C@H]1N2C(=O)NC1CC1 | 18.6 | -1.3 | -2.4 | -11.0 | 10.6* | ADAM10 counter=5.8;ADAM17 confirm=7.2
Cc1cc(N2CCNC[C@H]2C)ccc1N1CCN[C@@H](C)C1 | 2.5 | . | . | 2.8 | 1.1
COc1ccc(NC(=S)NC(NC(=O)CF)C(Cl)(Cl)Cl)cc1[N+](=O)[O-] (stereo unspecified) | -6.0 | -2.6 | -10.5 | 19.2* | -2.7 | hGIII sPLA2 conf=17.8;535nm interf=-3.1
COc1ccccc1N1CCN(Cc2ccc(F)cc2)CC1 | -6.0 | 0.1 | -2.0 | 3.3 | -2.3
COC(=O)C1=C(c2ccc(OCc3ccccc3)cc2)C[C@@H]2CC[C@H]1N2C(=O)NCc1ccccc1OC | 17.2 | . | 20.0 | -6.9 | 9.7* | ADAM10 counter=28.1*;ADAM17 confirm=14.2*
